Screening results: PubChem, National Center for Advancing Translational Sciences (NCATS)
Most compounds without a hit are left out; they make up all but 19% or so of the library.
TDP1 block – blocks human tyrosyl-DNA phosphodiesterase 1; Q9NUW8; recombinant TDP1, AlphaScreen DNA substrate cleavage; Potency, µM (doses to about 130 µM), inactives show top-dose activity change, negative = inhibition, actives largely listed as inhibitors; 350,000 compounds, 0.28% hits; AID 485290; note: nearly all actives have a fitted effect of over 40% in size
Target sequence (Q9NUW8 whole entry, looked up): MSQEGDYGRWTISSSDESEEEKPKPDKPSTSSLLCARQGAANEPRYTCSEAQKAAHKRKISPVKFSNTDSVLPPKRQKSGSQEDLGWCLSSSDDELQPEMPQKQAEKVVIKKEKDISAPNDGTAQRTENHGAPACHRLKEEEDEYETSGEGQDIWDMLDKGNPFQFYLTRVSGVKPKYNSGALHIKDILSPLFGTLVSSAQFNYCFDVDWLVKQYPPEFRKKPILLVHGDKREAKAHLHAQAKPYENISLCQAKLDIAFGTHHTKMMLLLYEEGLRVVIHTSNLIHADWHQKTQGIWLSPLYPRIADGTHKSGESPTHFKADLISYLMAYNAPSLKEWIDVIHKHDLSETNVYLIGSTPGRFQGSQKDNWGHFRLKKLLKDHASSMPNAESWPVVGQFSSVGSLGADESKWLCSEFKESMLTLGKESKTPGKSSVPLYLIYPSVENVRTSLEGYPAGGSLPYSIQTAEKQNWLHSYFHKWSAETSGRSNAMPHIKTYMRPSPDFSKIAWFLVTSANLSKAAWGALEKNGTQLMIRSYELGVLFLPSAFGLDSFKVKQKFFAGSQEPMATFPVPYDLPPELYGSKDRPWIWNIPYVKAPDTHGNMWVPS
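Tdp1 1 nM final; 15 min RT w/ cpd; substrate 15 nM, 5 min; beads 10 ug/ml, 10 min; AlphaScreen read. Neg ctrl: no enzyme.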
TDP1 cell noCPT – qHTS for Inhibitors of human tyrosyl-DNA phosphodiesterase 1 (TDP1): qHTS in cells in absence of CPT | Potency, µM (series often up to 46.2 µM), inactives show at the top dose activity change, negative = growth inhibition, hits mostly inhibitors | DT40 Tdp1-/- hTDP1 cells, no CPT, ATP luminescence, 48 h | 420,000 compounds, 15% hits; note: nearly all actives have a fitted effect of over 55% in size
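Luminescent ATP content (CellTiter-Glo) served as the growth readout. Knockout chicken DT40 cells expressing human TDP1 were exposed to compounds without camptothecin for a minimum 48 hr at 37 °C.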
VP16 counter – counter-screen for ROR gamma inhibitors: Gal4-VP16 reporter. Potency, µM (highest dose often 53.6 µM), for inactives: at the highest dose activity, negative = inhibition, usual class: inhibitors. 310,000 compounds, 3.5% hits. Drosophila S2 Gal4-VP16 UAS-luciferase, luminescence, 20 h;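 note: Gal4-VP16 expression switched on by copper sulfate through the metallothionein promoter; nearly all actives have a fitted effect of over 50% in size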
RORg inh – blocks mouse ROR gamma transcriptional activity; Potency, µM (doses to about 53.6 µM), inactives show top-dose activity change, negative = inhibition, hits mostly inhibitors; P51450; 310,000 compounds, 5.4% hits; Drosophila S2 Gal4-RORgamma UAS-luciferase reporter, 20 h; note: nearly all actives have a fitted effect of over 60% in size
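A Gal4/UAS one-hybrid system in insect cells: metallothionein-promoter Gal4–ROR gamma fusion plus Photinus luciferase reporter. Copper sulfate 700 uM final, 20 hr ambient incubation, luminescent detection after 10 min with reagent.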
DT40 TDP1 CPT – growth inhibition of DT40 Tdp1-/-;hTDP1 cells with camptothecin (screen for TDP1 inhibitors). 420,000 compounds, 12% hits. Potency, µM (titrated, usually from 46.2 µM), inactives show at the highest dose activity change, negative = growth inhibition, hits mostly inhibitors. chicken DT40 Tdp1-/-;hTDP1 cells + 20 nM CPT, ATP luminescence, 48 h; note: nearly all actives have a fitted effect of over 55% in size
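Cell growth measured by CellTiter-Glo luminescence after a minimum 48 h, 37 C compound exposure with 20 nM CPT in Tdp1-knockout DT40 cells stably expressing hTDP1, seeded 400/well; qHTS titration format.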
The depositor's hits bear a star; ? = inconclusive; / = no result given; [ ] = remark or other dose. Calls come from the whole dose curve; as a rule, active = well fitted curve in the direction sought with a large enough effect; inconclusive = small, poorly fitted or top-dose-only effect, or another doubt; inactive = no such curve, though single readings can be large; an effect the other way counts as inactive or inconclusive. % is set by controls: 0 for no effect and ±100 for the full control effect; potency is the fitted concentration of half-maximal effect.

SMILES | TDP1 block | TDP1 cell noCPT | VP16 counter | RORg inh | DT40 TDP1 CPT
CCC(C(=O)Nc1nc(C)c(C(=O)OC)s1)c1ccccc1 (centres undefined) | 5.4% | 20.5% | -21.6%[10 µM] | 3.9% | 1.7%
CCc1ccc(CN2CCCC(CNC(=O)c3cccc(OC)c3OC)C2)cc1 (centres undefined) | / | -22.0% | -3.6% | -1.9% | -6.7%
CC(C)c1ccc2[nH]c3c(c2c1)[C@@H]1CCN2C(=O)CCC[C@H](C3)[C@H]12 | / | 14.6µM* | 4.1% | ? | 18.4µM*
Cc1onc(-c2c(F)cccc2Cl)c1C(=O)OCC(=O)N(C)c1ccccc1 | / | 0.92µM* | / | / | 1.3µM*
Cc1ccc(S(=O)(=O)NCCC(=O)OCC(=O)NCCc2ccccc2)cc1C | -3.4% | 1.3% | / | / | 11.1%
CC[C@H](C)C(=O)O[C@H]1CCC=C2C=C[C@H](C)[C@H](CC[C@@H]3C[C@H](O)CC(=O)O3)C21 (some centres undefined) | -6.1%[56.1 µM] | / | / | / | /
Cc1cc2nc(-c3ccc(SCC(=O)N4CCOCC4)nc3)[nH]c2cc1C | 2.3% | ? | ? | -38.4% | 25.9µM*
Nc1c(-c2ccc(Cl)cc2)nnn1-c1ccccc1 | -5.2% | -24.4% | ? | 33.3% | -4.1%
Cc1ccccc1-n1c(-c2cccnc2)n[nH]c1=S | ? | -8.8% | 15.2% | ? | 9.3%
COc1ccc2c(c1)c1c(c(=O)n(-c3ccccc3C)c(=O)n1Cc1cccc(C(F)(F)F)c1)n2C | 5.6% | 3.66µM* | / | / | 3.66µM*
Cc1csc(NC(=O)CCc2c(C)nc3cc(-c4cccc(F)c4)nn3c2C)n1 | -1.3% | 20.6µM* | ? | ? | 16.4µM*
COc1ccc(Nc2ncnc3c2cnn3-c2cc(Cl)ccc2C)cc1OC | 7.8% | ? | / | / | 20.6µM*
CC1(C(=O)Nc2ccc3nc[nH]c3c2)CCN1C(=O)Cc1ccc(-c2ccccc2)cc1 (centres undefined) | / | 16.4µM* | / | / | ?
CC1CCC2(CC1)NC(=O)N(CC(=O)NCCc1ccccc1)C2=O (centres undefined) | -0.4% | -16.9% | / | / | 6.1%
COc1cccc(C(=O)COC(=O)CCCC(=O)NC2CCCCC2)c1 | 0.7% | -10.3% | -18.9% | ? | 0.1%
O=C(/C=C/c1ccc(F)cc1)NC(=S)NNC(=O)c1cnccn1 | 10.3% | 3.26µM* | 0.6% | -19.0% | 3.66µM*
Cc1ccc(NC(=O)O/N=C/c2ccc(F)cc2)cc1 | / | -0.1% | -3.6% | 6.6% | 23.5%
COc1ccc(CN2CCC[C@]3(N[C@H](c4ccc(C)cc4)[C@@H]4C(=O)N(C)C(=O)[C@@H]43)C2=O)cc1 | / | -29.6% | / | / | -27.8%
Cc1ccc(-n2c(Cc3cccc4ccccc34)n[nH]c2=S)c(C)c1 | 5.1% | ? | ? | 1.12µM* | ?
Cc1cccc(N(C(=O)CCC(=O)Nc2cc(C)on2)C(C(=O)NC2CCCC2)c2ccncc2)c1 (centres undefined) | 2.1% | 6.8% | -2.2% | 0.0% | 0.9%
CCCn1c(N/N=C\C=C\c2ccccc2)nc2c1c(=O)[nH]c(=O)n2C | 5.3% | 16.4µM* | -20.8% | 31.2% | 14.6µM*
O=C1CSc2ccc(C(=O)Nc3cccc(S(=O)(=O)Nc4ccc(Br)cc4)c3)cc2N1 | 5.5% | 8.2µM* | 10µM* | 15.8µM* | 18.4µM*
O=C(CSc1nc2ncc(Br)cc2[nH]1)Nc1ccccc1-c1ccccc1 | 2.1% | ? | ? | ? | 16.4µM*
Nc1cccc(Oc2ccc([N+](=O)[O-])cc2)c1 | -2.6% | -28.3% | -10.1%[10 µM] | ? | -8.7%
O=c1[nH]cnc2sc3c(c12)CCN(Cc1ccccc1)C3 | / | ? | -5.8% | -11.8% | ?
SMILES | TDP1 block | TDP1 cell noCPT | VP16 counter | RORg inh | DT40 TDP1 CPT
O=C(NN=Cc1ccccc1O)C(O)c1ccccc1 (centres undefined) | / | 20.6µM* | / | / | ?
Cc1cc(O)ccc1-c1ccc2nncn2c1 | / | -1.3% | / | / | 16.4µM*
Cn1c(=O)n(C)c2cc([N+](=O)[O-])c(N3CCN(C(=O)c4cccc(Cl)c4)CC3)cc21 | 3.0% | 18.4µM* | -9.0% | 3.5% | ?
COc1ccc2c(c1)CCC1=C2NC(=S)NC1c1ccc(N(C)C)cc1 (centres undefined) | 11.9% | 16.4µM* | 3.55µM* | 2.82µM* | ?
COc1ccc(Cl)cc1-c1cc(C(=O)Nc2ccc(F)cc2)[nH]n1 | / | -9.6% | / | / | ?
O=C(CSc1nnc(NC(=O)c2c(F)cccc2Cl)s1)Nc1ccccc1F | 3.8% | 2.4% | 20.8% | 32.7% | 5.2%
CCc1nc2ccc(C(=O)N3CCN(C(C)=O)CC3)cn2c1N(C=O)Cc1ccc(OC)cc1 | / | -7.2% | / | / | -2.3%
CN(/N=C/c1ccc(N(C)C)cc1)C1=NS(=O)(=O)c2ccccc21 | / | ? | -13.6% | -8.2% | 4.11µM*
O=C(Cn1cncn1)N/N=C/c1cccc(Cl)c1 | / | -13.4% | -3.8% | -7.4% | 7.9%
O=C(N/N=C/c1ccc([N+](=O)[O-])o1)C1CC1 | / | 23.1µM* | 3.6% | 7.94µM* | 7.31µM*
CS(=O)(=O)c1cccc(C(=O)Nc2ccc(-c3nc4ccccc4[nH]3)cc2)c1 | 2.4% | 7.31µM* | ? | -12.8% | 8.2µM*
COc1ccc(CNc2ncnc3ccc(-c4ccc(C(=O)N(C)C)cc4)cc23)c(OC)c1 | / | ? | -3.1% | 32.4% | ?
CC1(C)CC(=O)C2=C(C1)OC(c1ccc(O)cc1)C(C#N)=C2N (centres undefined) | 2.2% | -2.8% | -3.6% | 29.4% | 3.6%
COC(=O)c1cc(NC(=O)c2cc3c(-c4ccccc4F)nn(C)c3s2)cc(C(=O)OC)c1 | 1.3% | ? | / | / | 3.26µM*
CCc1ccc(C(=O)c2cn(CC(=O)Nc3ccc4c(c3)OCO4)c3cc(OC)c(OC)cc3c2=O)cc1 | 6.4% | -7.1% | / | / | 0.4%
C=CCCCCCCCCCCCC(O)CC(O)COC(C)=O (centres undefined) | -6.2%[56.1 µM] | -11.8% | 8.9% | 33.2% | -25.8%
CN=c1scc(-c2ccco2)n1/N=C/c1ccc(O)c(O)c1 | 7.9% | 9.2µM* | 0.708µM* | 0.0891µM* | 4.61µM*
C/C(=N\Nc1nc(N)cc(Cl)n1)c1ccc(Cl)c(Cl)c1 | 3.7% | ? | -0.5% | -26.0% | -28.3%
Cc1[nH]c(=O)[nH]c(=O)c1/C=C/C(=O)O | 5.0% | 17.6% | 4.3% | -9.8% | -0.9%
